Measured values from the OligoGym collection.
Further: reference of the scale not given here.

What follows are sequences tested against GLIS2 (assay: pooled miR-30 sensor sort-seq; sequence = guide strand). Details: shRNA.
TTTTTTTAAAACTCTATGCTAA gave a sensor-assay potency score (higher = more potent) of -0.424. With TAGAAAGGCACTTAGAACCTGT the sensor-assay potency score (higher = more potent) was 0.24. TTGGAATAGCGCTTGTTGCAGC showed a sensor-assay potency score (higher = more potent) of -0.438. Sequence TAAAACTCTATGCTAACAGCAA has a sensor-assay potency score (higher = more potent) of -0.574. In the case of ATAGTCATTAGCTTATCTCTTT, the sensor-assay potency score (higher = more potent) is reported as -0.353. Work on TTCTCGTTGGTGTGTGTGCGGA yielded a sensor-assay potency score (higher = more potent) of -0.632. In the case of TTTCACAGAAGAGTTTCCGTTC, the sensor-assay potency score (higher = more potent) is reported as 0.4. ATCGTTGACATGGTCCACCAGG was tested, and the sensor-assay potency score (higher = more potent) was -0.948. TAGTCATTAGCTTATCTCTTTT showed a sensor-assay potency score (higher = more potent) of -1.29. In the case of TGGATGAGCATCTTGTACCTGG, the sensor-assay potency score (higher = more potent) is reported as -0.352. Sequence TTTATAAACTTCCTCTCCCATG has a sensor-assay potency score (higher = more potent) of -1.13. TATTGTTATAGTCATTAGCTTA was tested, and the sensor-assay potency score (higher = more potent) was -0.656.

What follows are sequences tested against GLP1R in the same assay as above. Details: shRNA.
For ATGAGCAGAAACACCAGGCGGC, the sensor-assay potency score (higher = more potent) was -0.579. TTATATCCTATTATTTTCCTTG was tested, and the sensor-assay potency score (higher = more potent) was -0.237. With TTCAGGTGGATGTAGTTCCTGG the sensor-assay potency score (higher = more potent) was -0.141. Work on TAGTTCATGTTGGAGTTCCTGG yielded a sensor-assay potency score (higher = more potent) of -0.642. For TTTTGCAGCCACGAACTCCTTG, the sensor-assay potency score (higher = more potent) was 0.187. TTGCAGAACAAGTCTGTGGCAG gave a sensor-assay potency score (higher = more potent) of 0.187. In the case of TTGATGAAGACGGACAATGCTC, the sensor-assay potency score (higher = more potent) is reported as -0.64. TATCCTATTATTTTCCTTGCAC gave a sensor-assay potency score (higher = more potent) of 0.182. In the case of TTGGAGTTCCTGGTCCAGCAGC, the sensor-assay potency score (higher = more potent) is reported as -1.12. For TTTGATGTCTGTCTTGCACATG, the sensor-assay potency score (higher = more potent) was -0.835. Work on TTGATGTCTGTCTTGCACATGA yielded a sensor-assay potency score (higher = more potent) of -0.0737. Sequence TTCCTTGCACATCACATGCCTC has a sensor-assay potency score (higher = more potent) of -0.533.

These sequences were tested against GLRA3 in the same assay as above. Details: shRNA.
In the case of TTGCTTGTAGACATGGTCCCAT, the sensor-assay potency score (higher = more potent) is reported as 0.533. Sequence TAGGCTGTGAAGCTGAATCGGC has a sensor-assay potency score (higher = more potent) of -0.0399. TAACATATAAACACATTGGCAG showed a sensor-assay potency score (higher = more potent) of -0.00869. With TAGCATTGAATTACAAATCAAG the sensor-assay potency score (higher = more potent) was -1.08. TGACTTTGCATAGCTAACCAAA gave a sensor-assay potency score (higher = more potent) of -1.29. In the case of TATACATGTTTGTACATCCATG, the sensor-assay potency score (higher = more potent) is reported as -1.26. TTCTTCTTTCAACAGAAACTGG showed a sensor-assay potency score (higher = more potent) of -0.833. Work on TTCGAGATCTTGCACTGTCTGT yielded a sensor-assay potency score (higher = more potent) of -0.307. Work on TTATTCTTTCTCTTTCGTCGAA yielded a sensor-assay potency score (higher = more potent) of 0.181. With TTGCATGTGACATTAACTGGAG the sensor-assay potency score (higher = more potent) was -0.491. TAGCTTTGACATATGAAACTTT gave a sensor-assay potency score (higher = more potent) of -0.212. Work on TATTCTTTCTCTTTCGTCGAAA yielded a sensor-assay potency score (higher = more potent) of -0.712.

The sequences below were run against GNAQ in the same assay as above. Details: shRNA.
With TACTCTTGCCACTCTCTCCTGT the sensor-assay potency score (higher = more potent) was 0.305. TCGAACTCTAAGCACATCTTGT gave a sensor-assay potency score (higher = more potent) of -0.759. In the case of TTGAGTGTGTCCATGGCTCTGA, the sensor-assay potency score (higher = more potent) is reported as 0.188. TATCTTCATCAGAGTATCCTGA was tested, and the sensor-assay potency score (higher = more potent) was -0.164.
